Consider 30 molecules from PubChem BioAssay (NCATS).

Each structure is given as a SMILES string. Where “and” joins values, the source holds several entries; their conditions need not be identical. Identical values can stand only once. Results filed as inconclusive are left out. A number with no mark means an inactive call. Calls of active or inactive are those of the source. The call rests on the fitted dose curve; in most records, active means well fitted curve in the direction sought with a large enough effect; inconclusive means small, poorly fitted or top-dose-only effect, or another doubt; inactive means no such curve, though single readings can be large; an effect the other way counts as inactive or inconclusive.

Assay [1] addresses Cellular tumor antigen p53 (Homo sapiens) (UniProt P04637). Put plainly: Primary qHTS for small molecule compounds that upregulate eGFP-tagged delta133p53alpha (in N-terminal) cells. (AID 2060322).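 Further: cells pre-induced with doxycycline then dosed without doxycycline; series mostly up to about 56 µM; 0% = DMSO vehicle and 100% = reference activator; nearly all actives have a fitted effect of over 75% in size.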 Conditions: NCI-H358 eGFP-delta133p53alpha fluorescence, 24 h; activation: stronger effect = higher value. The essentials:
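NCI-H358 cells pre-induced 24 h with 10 ng/ml doxycycline for eGFP-delta133p53alpha, plated dox-free and exposed 24 h at 37C to titrated compounds. Fixed, Hoechst-stained; gated GFP peak intensity by laser scanning cytometry, normalized to DMSO (0%) and 57.5 uM 5-azacytidine (100%).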
For orientation: Quantitative high-throughput screening tests each substance at several concentrations.

The target in assay [2] is Retinaldehyde dehydrogenase 3 (Homo sapiens) (UniProt P47895). Put plainly: qHTS for Inhibitors of the Aldehyde Dehydrogenase Family (ALDH1A3) Primary screen (AID 2061315).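 Further: plate controls were DMSO vehicle for no effect and reference inhibitor for full effect.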
For assay [3] the target is unchanged. As to the kind of experiment: qHTS for Inhibitors of the Aldehyde Dehydrogenase Family (ALDH1A3) Validation screen (AID 2061312). Further: nearly all actives have a fitted effect of over 45% in size. Further: potency means the concentration at half of the fitted maximal effect.
Assay [4] can be described thus: BET inhibitor-based combinations targeting novel dependencies in MECOM-rearranged (r) AML: SET-2 cell line (AID 2202231). Further: potency means the concentration at half of the fitted maximal effect; nearly all actives have a fitted effect of over 35% in size. The note with it: SET-2 AML cells viability, CellTiter-Glo luminescence, 48 h; viability: stronger effect = lower value, concentration not given here. In a few lines:
(§1)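 Readout: CellTiter-Glo luminescence. Exposure: 48 h, 11 concentrations, 500 cells/well. Metric: AUC and within-line Z-AUC after DMSO/empty-well normalization.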
In general terms: Cellular ATP, detected with luciferase, serves as a proxy for viable cell number.

The nature of assay [5]: BET inhibitor-based combinations targeting novel dependencies in MECOM-rearranged (r) AML: OCI-AML3 cell line (AID 2202232). Further: potency means the concentration at half of the fitted maximal effect; nearly all actives have a fitted effect of over 35% in size. The note with it: Potency: OCI-AML3 viability. In a few lines: as §1
A short description of assay [6]: BET inhibitor-based combinations targeting novel dependencies in MECOM-rearranged (r) AML: MV-4-11 cell line (AID 2202233). Further: potency means the concentration at half of the fitted maximal effect; nearly all actives have a fitted effect of over 45% in size. In a few lines: (§2)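 Seeding density was 500 cells/well, and drug exposure lasted 48 hr under standard culture conditions. Read-out used CellTiter-Glo reagent with a 15 min room-temperature incubation before luminescence measurement; AUC and Z-AUC summarize the normalized responses.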

A short description of assay [7]: BET inhibitor-based combinations targeting novel dependencies in MECOM-rearranged (r) AML: HNT-34 cell line (AID 2202234). Further: potency means the concentration at half of the fitted maximal effect; nearly all actives have a fitted effect of over 35% in size. In a few lines:
as §2

Assay [8] is described as follows: BET inhibitor-based combinations targeting novel dependencies in MECOM-rearranged (r) AML: UCSD-AML1 cell line (AID 2202235). Further: potency means the concentration at half of the fitted maximal effect; nearly all actives have a fitted effect of over 40% in size. The essentials:
as §2

Assay [9] can be described thus: BET inhibitor-based combinations targeting novel dependencies in MECOM-rearranged (r) AML: AML-191 cell line (AID 2202236; further: potency means the concentration at half of the fitted maximal effect; nearly all actives have a fitted effect of over 35% in size). In a few lines:
as §1

A short description of assay [10]: BET inhibitor-based combinations targeting novel dependencies in MECOM-rearranged (r) AML: AML-194 cell line (AID 2202237; further: potency means the concentration at half of the fitted maximal effect; nearly all actives have a fitted effect of over 40% in size). In a few lines:
as §1

Sequence of Cellular tumor antigen p53 (Homo sapiens) (P04637 whole entry, looked up): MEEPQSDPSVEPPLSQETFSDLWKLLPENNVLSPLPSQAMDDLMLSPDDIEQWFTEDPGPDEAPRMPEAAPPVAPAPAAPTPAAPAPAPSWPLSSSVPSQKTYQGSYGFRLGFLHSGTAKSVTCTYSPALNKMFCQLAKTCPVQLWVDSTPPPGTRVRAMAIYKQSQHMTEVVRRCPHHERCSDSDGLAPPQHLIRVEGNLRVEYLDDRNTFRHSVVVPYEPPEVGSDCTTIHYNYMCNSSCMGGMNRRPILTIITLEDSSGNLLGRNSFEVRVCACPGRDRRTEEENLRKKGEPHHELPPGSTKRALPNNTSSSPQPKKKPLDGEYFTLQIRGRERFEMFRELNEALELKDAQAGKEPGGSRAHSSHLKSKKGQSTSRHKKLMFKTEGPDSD

As to `CC(=O)NC(Cc1c[nH]c2ccccc(=O)c12)C(=O)O` (stereo unspecified), the activation in assay [1] was -2.29%. Besides, the Potency entry in assay [2] was “inactive”.
Turning to `Cc1cc(OCc2nc(-c3ccccc3Cl)cs2)ccc1OCC(=O)O`, the activation in assay [1] is -1.91%. For the same molecule, the Potency entry in assay [3] and in assay [2] was “inactive” throughout.
For the molecule `COc1cc2c(Oc3ccc(-c4cnc(Nc5ccc(F)cc5)n(C)c4=O)cc3F)ccnc2cc1OCCCN1CCOCC1`, the activation in assay [1] was 11.5%. The Potency is 11.2 µM (active) in assay [3]; 20.9 µM (active) in [4]; 16.6 µM (active) in assay [5]; 0.0934 µM (active) in assay [6]; 0.372 µM (active) in assay [7]; 11.8 µM (active) in [8]. Besides, the Potency was 5.9 µM (active) in assay [9] and 5.25 µM (active) in assay [10]. The Potency result in assay [2] is “inactive”.
`CCOc1nc2cccc(C(=O)OCc3oc(=O)oc3C)c2n1Cc1ccc(-c2ccccc2-c2noc(O)n2)cc1`: the activation in assay [1] was 0%. In addition, the Potency result in [3] and in assay [2] was “inactive” in each case.
Take `O=C(Nc1cnc(Cl)nc1)c1ccc(F)c(F)c1`: the activation in assay [1] was 5.25%. In addition, the Potency entry in assay [3] and in assay [2] was “inactive” throughout.
For the molecule `CC(=O)OC[C@@]12C(=O)C[C@@H](C)[C@]3(C[C@@H](c4ccoc4)O[C@H]3OC(C)=O)[C@H]1CCC[C@]21CO1`, the activation in assay [1] is 11.5%. Besides, the Potency entry in assay [2] is “inactive”.
For the molecule `COCc1c(O)c(C(=O)O)c(C)c2c1OC(=O)c1c(C)cc(O)c(CO)c1O2`, in [1], the activation was 0.893%. The Potency result in assay [2] is “inactive”.
For `Clc1ccc(Cn2c(Cc3ccccc3)nc3ccccc32)cc1`, the activation in [1] was -5.25%. Besides, the Potency result in assay [3] and in assay [2] was “inactive” throughout.
Turning to `CN(Cc1ccc(C(=O)O)cc1)c1ccc(OCc2c(-c3c(Cl)cccc3Cl)noc2C2CC2)nc1C(F)(F)F`, in assay [1], the activation was -10.5%. Also, the Potency result in assay [2] is “inactive”.
In the case of `C/C=C/C=C/C(O)=C1\C(=O)[C@]2(C)C3C(C(=O)CC/C=C/C)=C(O)C4(C)C1[C@]1(C)O[C@@]4(O)[C@@]3(C)O[C@@]12O`, the activation in [1] was 1.53%. The Potency result in assay [2] is “inactive”.
As to `COc1cccc(OC)c1-c1cc(C(=O)N[C@@H](CC(C)C)C(=O)O)nn1-c1ccnc2cc(Cl)ccc12`, the activation in assay [1] is 15.8%. In addition, the Potency result in [2] was “inactive”.
`CC(O)C1C(=O)N2C(C(=O)O)=C(SC3CNC(C(=O)N(C)C)C3)C(C)C12` (stereo unspecified): the activation in assay [1] was -0.506% and -5.25%. Besides, the Potency entry in assay [2] was “inactive”.
As for `CC(=O)OC1/C(C)=C/C(=O)C(OC(C)=O)C(C)(C)/C=C/C(C)C(=O)C2(OC(C)=O)CC(C)C(OC(=O)c3ccccc3)C12` (stereo unspecified), the activation in assay [1] is -10.7%. Also, the Potency result in assay [2] was “inactive”.
Regarding `CCC(Nc1ncnc2nc[nH]c12)c1nc2cccc(F)c2c(=O)n1-c1ccccc1` (stereo unspecified), the activation in assay [1] is 4.46%. Further, the Potency result in [2] was “inactive”.
On to `Cc1cc(NC(=O)Nc2ccc(F)c(F)c2)n(-c2ccccc2)n1`, for which the activation in assay [1] is -15.8%. The Potency result in assay [3] and in assay [2] was “inactive” throughout.
Take `CC(C)CC(=O)n1cc(C(N)=O)c(=O)cc1C(O)c1ccccc1` (stereo unspecified): the activation in [1] is -1.53%. Besides, in assay [2], the Potency result was “inactive”.
Turning to `O=c1[nH]cnc2c([C@@H]3N[C@H](CO)[C@@H](O)[C@H]3O)c[nH]c12`, in assay [1], the activation was 10.3%. Also, the Potency entry in [2] was “inactive”.
`COC(=O)C1=C(C)NC(C)=C(C(=O)O[C@@H]2CCCN(Cc3ccccc3)C2)[C@@H]1c1cccc([N+](=O)[O-])c1`: in assay [1], the activation is 8.47% and 23.4%. In addition, the Potency entry in assay [3] and in assay [2] was “inactive” each time.
As to `Cn1nnc(-c2ccc(-c3ccc(N4C[C@H](COP(=O)(O)O)OC4=O)cc3F)cn2)n1`, the activation in assay [1] was -3.67%. Also, the Potency entry in [2] was “inactive”.
As to `COc1ccc2cc(C(C)C(=O)Oc3ccc(C(N)=S)cc3)ccc2c1` (stereo unspecified), the activation in assay [1] is -3.34%. The Potency entry in assay [3] and in assay [2] was “inactive” each time.
Consider `O[C@@H](COc1cccc2ncccc12)CN1CCN(C2c3ccccc3[C@@H]3[C@H](c4ccccc42)C3(F)F)CC1` (stereo partly specified), for which the activation in [1] was 22%. Moreover, the Potency result in [3] and in assay [2] was “inactive” in each case. Besides, the Potency is 20.9 µM (active) in [5]; 18.6 µM (active) in assay [6]; 26.3 µM (active) in [7]; 23.5 µM (active) in assay [9]; 23.5 µM (active) in [10].
As for `C=C1C(O)C(O)C2(CC3C(C)=CCC4C(C)(C(=O)O)CCCC34C)OC2C1O` (stereo unspecified), in assay [1], the activation was -22.1%. Moreover, the Potency entry in [2] was “inactive”.
In the case of `CC(=O)NC1C(OC(C)(C)C2CCC3(C)C=C(C4CCC5C4(C)CC(O)C4OC(C(C)(C)O)CCC45C)CCC3O2)OC(CO)C(O)C1O` (stereo unspecified), in assay [1], the activation is -3.05%. For the same molecule, the Potency entry in [2] is “inactive”.
For `O=C(Nc1ccc(-c2ccc(Cl)c(Cl)c2)cc1)C1=C(O)c2ccccc2S(=O)(=O)N1`, the activation in assay [1] is -5.73%. The Potency result in assay [2] is “inactive”.
Turning to `CC[C@H](C)/C=C(C)/C=C/C(=O)Cc1cc(O)c(C)c(O)c1C=O`, in assay [1], the activation is 7.63%. In [2], the Potency entry was “inactive”.
For the molecule `CCC(C)/C=C(C)/C=C/C(=O)C1CCC(O)C(C)(O)C1=O` (stereo unspecified), the activation in [1] was 14.5%. The Potency entry in assay [2] was “inactive”.
In the case of `O=C(O)c1cc(I)ccc1NC(=O)[C@H](Cc1ccccc1)NCc1ccccc1`, the activation in [1] is -19.7%. For the same molecule, the Potency result in [2] was “inactive”.
Regarding `CCC/C=C/C=C/C1CC(O)C(O)C(=O)C1CO` (stereo unspecified), the activation in assay [1] is -17.6%. Besides, in assay [2], the Potency entry is “inactive”.
Take `CC(/C=C/C=C(\C)C(=O)O[C@@H]1O[C@H](CO[C@@H]2O[C@H](CO)[C@@H](O)[C@H](O)[C@H]2O)[C@@H](O)[C@H](O)[C@H]1O)=C\C=C\C=C(C)\C=C\C=C(/C)C(=O)O[C@@H]1C[C@](O)(C(=O)O)C[C@@H](O)[C@H]1OC(=O)/C=C/c1ccc(O)c(O)c1`: the activation in assay [1] was 16%. In assay [2], the Potency entry is “inactive”.
Regarding `CC(C)(Cc1nc(-c2ccc(O)cn2)no1)C(=O)NC1=C(C(=O)O)CCCC1`, the activation in [1] is 2.86%. The Potency entry in assay [2] is “inactive”.
